# Hit rate of the full screen: of about 1,100 compounds, about 210 (19%) were called active. How the calls were made is not given here. Not all results are given here. A call without a number means that no potency is given here. Potency and affinity values are given separately.
# Assay: cell viability loss from selected hits – cytotoxicity control for SV40 T antigen inhibitor project, dose response (AID 2102);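 further: cells exposed to compounds for 72 hours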
# Details: Host cell viability cytotoxicity counter-screen; series mostly up to 50 µM
row,Structure (SMILES),outcome
1,Oc1ccc(/C=N/NC(=S)NCC2CCCO2)cc1 (stereo unspecified),inactive
2,COc1ccc(-c2nc(O)c3cnccn23)cc1,inactive
3,CCN(CC)c1ccc(NC(=O)c2ccco2)cc1,inactive
4,CCN(CC)c1ccc(NC(=O)c2ccccc2F)cc1,inactive
5,CC(=O)Nc1ccc(OC(=O)C(CCS(C)(=O)=O)N2C(=O)c3ccccc3C2=O)cc1 (stereo unspecified),inactive
6,O=C(O)/C=C/c1ccc(O)c(O)c1,inactive
7,Oc1cc(O)cc(/C=C/c2ccc(O)c(O)c2)c1,inactive
8,COc1cc(/C=N/NC(=O)C(C)n2nnc3ccccc32)ccc1O (stereo unspecified),inactive
9,O=C(N/N=C/c1ccc(OC(=O)c2ccco2)cc1)c1ccc[n+]([O-])c1,inactive
10,Oc1ccc(O)c(-c2cnns2)c1,inactive
11,O=C1CC(c2ccc(O)c(O)c2)Oc2c1ccc(O)c2O (stereo unspecified),inactive
12,CC1=C(C)CS(=O)N(S(=O)(=O)c2ccc(Cl)cc2)C1 (stereo unspecified),inactive
13,COc1cc(/C=N/Nc2nc3ccccc3[nH]c2=O)ccc1O,inactive
14,COc1cccc(-n2c(=O)c3ccccc3n3c(=S)[nH]nc23)c1,inactive
15,COc1cc(-c2nnc(SCc3cc(=O)oc4cc(O)c(O)cc34)o2)cc(OC)c1OC,inactive
16,CCN(CC)CCN1C(=O)C(=O)/C(=C(/O)c2ccc(C)cc2)C1c1cccnc1 (stereo unspecified),inactive
17,CN=C1S/C(=C\c2ccc(O)c(OC)c2)C(=O)N1C,inactive
18,Cc1occc1C(=O)N/N=C/C=C/c1ccc(N(C)C)cc1,inactive
19,COc1cc(/C=C2/C(=O)NN(c3ccc(Cl)c(Cl)c3)C2=O)cc([N+](=O)[O-])c1O,inactive
20,Cc1ccc(/C=N\NC(=O)COc2ccc(C)cc2[N+](=O)[O-])cc1,inactive
21,CC(=O)CC1OC(=O)C(Br)=C1NCc1ccccc1 (stereo unspecified),inactive
22,O=c1[nH]sc2ccccc12,inactive
23,CN(C)c1ccc(NC(=S)NCC2CCCO2)cc1 (stereo unspecified),inactive
24,Cc1[nH]c2ccccc2c1-c1csc(NC(=O)CSCC(=O)O)n1,inactive
25,O=C1COc2ccc(N3C(=O)C=CC3=O)cc2N1,inactive
26,COc1cc(/C=C2\C(=N)N3N=C(S(C)(=O)=O)SC3=NC2=O)ccc1OS(=O)(=O)c1ccc(C)cc1,inactive

row,Structure (SMILES),outcome
1,Cc1cc(-c2n[nH]c(=S)n2/N=C/c2c[nH]c3ccccc23)n[nH]1,inactive
2,Cc1ccc2cc3c(N)[nH]nc3nc2c1,inactive
3,COC(=O)CSc1nnc(CNc2ccc(OC)cc2)n1C,inactive
4,C=CS(=O)c1sc(Cl)c(N2CCOCC2)c1[N+](=O)[O-] (stereo unspecified),inactive
5,Cc1ccc2oc(=O)c(/C=C(\O)CC(C)C)nc2c1,inactive
6,Nc1ccc(Nc2nc3ccccc3[nH]2)cc1,inactive
7,CCOC(=O)C1=C(C)N(c2ccccc2)C(=O)/C1=C\c1ccc(O)c(OC)c1,inactive
8,COc1ccc(NC2CCCN(C(=O)c3c(C)noc3C)C2)cc1 (stereo unspecified),inactive
9,Oc1ccc(/C=N/Nc2ccc(Cl)nn2)cc1O,inactive
10,COc1cc(/C=N/Nc2ccccn2)ccc1O,inactive
11,C=CCNC(=S)NNC(=O)c1cc(O)ccc1O,inactive
12,CCOc1cc(C(c2c(O)nc(SC)[nH]c2=O)c2c(O)nc(SC)[nH]c2=O)ccc1O,inactive
13,CCOc1ccc(NCc2nnc(SCC(=O)Nc3cc(C)on3)n2-c2ccc(OC)cc2)cc1,inactive
14,Cc1ccc(CNc2ccc(N3CCOCC3)cc2)cc1,inactive
15,COc1ccc(CNc2ccc(N3CCOCC3)cc2)cc1,inactive
16,CC(=O)N1CCN(c2ccc(NCc3ccc(C)s3)cc2)CC1,inactive
17,Cc1cc(C)n(CCc2nc(-c3ccco3)cs2)n1,inactive
18,Nc1ccc(-c2nc3c(Cl)c(N)ccc3[nH]2)cc1,inactive
19,Nc1ccc2nc(CCCCCCc3nc4ccc(N)cc4[nH]3)[nH]c2c1,inactive
20,O=C1NC(=NCc2ccccc2)S/C1=C/c1ccc(O)cc1,inactive
21,CC(C)C(C(=O)O)N1C(=O)/C(=C/C=C/c2ccco2)SC1=S (stereo unspecified),inactive
22,C/C(=N/NC(=O)CSc1nc2ccccc2n1C)c1ccc(O)cc1,inactive
23,COc1ccc(NC2CCCN(C(=O)CCCn3cncn3)C2)cc1 (stereo unspecified),inactive
24,O=C1NC(=O)/C(=C/c2ccc(O)cc2)S1,inactive
25,O=C(O)Cc1c[nH]c2cccc(O)c12,inactive
26,O=C(CCc1ccc(O)c(O)c1)N/N=C/c1cc2c(cc1[N+](=O)[O-])OCO2,inactive

row,Structure (SMILES),outcome
1,COc1ccc(CC(=O)N/N=C(\C)CC(=O)Nc2ccc(N(C)C)cc2)cc1OC,inactive
2,COc1ccc(/C=N/NC(=O)CCc2n[nH]c(=O)[nH]c2=O)cc1O,inactive
3,COc1cc(/C=C2\C(=O)NN(c3ccccc3)C2=O)ccc1OCC(N)=O,inactive
4,Cc1nnc(Nc2ccc(O)cc2)[nH]c1=O,inactive
5,O=S1(=O)N=C(Nc2ccc(O)cc2)c2ccccc21,inactive
6,CCOc1cc(/C=N/NC(=O)CCc2n[nH]c(=O)[nH]c2=O)ccc1O,inactive
7,C=CCn1c(SCC(=O)c2ccc(O)c(O)c2)nnc1-c1cccnc1,inactive
8,CCOC(=O)CNc1c(-c2ccc(O)cc2)nc2ccccn12,inactive
9,O=C(Nc1cccc(N2C(=O)C=CC2=O)c1)c1cccs1,inactive
10,COc1cc(/C=N/N=C(\N)c2nonc2N)ccc1O,inactive
11,COc1cc(-c2cc(=O)c3c(O)c(OC)c(OC)c(O)c3o2)ccc1O,inactive
12,COc1cc(C=C2C(=O)c3ccccc3C2=O)ccc1O,inactive
13,O=C(CC(=O)N/N=C/c1ccc(O)cc1)N/N=C/c1ccc(O)cc1,inactive
14,O=C(N/N=C/c1ccc(O)c(O)c1)N/N=C/c1ccc(O)c(O)c1,inactive
15,Oc1ccc(Nc2nc(Cl)nc(NCc3ccco3)n2)cc1,inactive
16,CCOc1cc(-c2ccc(N)c(OCC)c2)ccc1N,inactive
17,Nc1cc(C(=O)O)ccc1Nc1ccccc1,inactive
18,Oc1ccc(-c2cn3c(n2)SCC3)cc1O,inactive
19,COc1cc(/C=C/C(=O)OCC(=O)Nc2ccc(S(N)(=O)=O)cc2)ccc1O,inactive
20,Nc1ccc2nc(CCCO)[nH]c2c1,inactive
21,COc1cc(C=C(C(C)=O)C(C)=O)ccc1O,inactive
22,COc1cc(/C=N/NC(=O)c2cccc([N+](=O)[O-])c2)ccc1O,inactive
23,O=c1ccc2cc(O)c(O)cc2o1,inactive
24,O=C(Nc1ccc(O)cc1)/C(=C\c1ccncc1)NC(=O)c1ccccc1,inactive

# Source: PubChem BioAssay AID2102 (Southern Research Specialized Biocontainment Screening …, 2009)
